# Screens (PubChem BioAssay)
# This is a sample that favours compounds with a hit; in the whole collection about 2.8% have one here.
# PP5 primary = PP5 phosphatase inhibitors, primary screen, biochemical, fluorescence. 0.18% of 320,000 active. inhibition, % at 6.7 µM. purified PP5c, OMFP substrate fluorescence. Serine/threonine-protein phosphatase 5 (Homo sapiens), P53041;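 active means inhibition above the campaign's mean inhibition across all tested compounds plus 3 SD, cut at about 9.5% in these data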;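 further: 0% = DMSO only and 100% = 100 µM cantharidin control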
# Rev-erbA mod = modulators of Rev-erb alpha DNA binding, primary screen, biochemical, FITC-DNA, fluorescence polarization, uHTS; Nuclear receptor subfamily 1 group D member 1 (Homo sapiens), P20393; activity, % at 10 µM; 0.79% of 370,000 active; Rev-erbα–FITC-DNA binding, 90 min; AID 1259318, 2017;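 active means activity above about 14%, limit read from the data; passing the limit was not always enough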;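 further: 0% = DMSO wells with 35 nM protein and 100% = DMSO wells with 750 nM protein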
# PP1 inh = PP1-alpha phosphatase inhibitors, primary screen, counter-screen for PP5 inhibitor project, biochemical, fluorescence, OMFP substrate, single point; Serine/threonine-protein phosphatase PP1-alpha catalytic subunit (Homo sapiens), P62136; 0.9% of 320,000 active; inhibition, % at 6.7 µM; purified PP1alpha;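 active means inhibition above the mean inhibition of all tested compounds plus 3 SD, computed separately for each screening campaign, cut at about 15% in these data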
# Target sequence (P62136 whole entry, looked up): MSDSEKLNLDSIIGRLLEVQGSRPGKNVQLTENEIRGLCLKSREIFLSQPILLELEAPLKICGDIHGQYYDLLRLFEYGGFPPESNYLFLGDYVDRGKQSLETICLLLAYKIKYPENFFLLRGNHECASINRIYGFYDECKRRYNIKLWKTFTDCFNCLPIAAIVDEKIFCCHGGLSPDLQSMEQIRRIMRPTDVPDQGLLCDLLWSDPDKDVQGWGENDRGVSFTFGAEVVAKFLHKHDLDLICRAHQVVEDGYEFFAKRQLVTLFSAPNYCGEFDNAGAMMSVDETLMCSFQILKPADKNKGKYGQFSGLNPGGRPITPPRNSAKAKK
# GASC-1 inh = inhibitors of GASC-1 histone demethylase, primary screen, biochemical, fluorescence, DELFIA europium; Lysine-specific demethylase 4C (Homo sapiens), Q9H3R0; GST-JMJD2C(1-420) H3K9me3 demethylation; inhibition, % at 2.35 µM; 0.069% of 330,000 active; AID 2099, 2009;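 active means more than half of a compound's replicate wells show inhibition beyond 50%, single wells judged on their own value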;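 further: signal counts dimethyl H3K9 product captured on neutravidin plate; 0% = median of DMSO wells and 100% = 0.3 times that DMSO median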
# PG9 binder = binders of HIV-1 gp120 antibody PG9, primary screen, biochemical, TR-FRET. HIV-1 gp120 / PG9 antibody interaction. 0.43% of 360,000 active. inhibition, % at 6.7 µM. TR-FRET gp120-PG9 antibody binding; in the data active means inhibition above about 8.5%
# proKLK7 act = proKLK7 zymogen activators, primary screen, biochemical, fluorescence intensity; 0.9% of 370,000 active; activation, % at 7 µM; Kallikrein-7 (Homo sapiens), P49862; purified proKLK7, EDANS-DABCYL substrate fluorescence; 100% is mature enzyme control, 0% vehicle;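 active means activation above the mean of all tested compounds plus 3 SD, computed per campaign excluding outliers beyond control limits, cut at about 13% in these data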
# Target sequence (P49862 whole entry, looked up): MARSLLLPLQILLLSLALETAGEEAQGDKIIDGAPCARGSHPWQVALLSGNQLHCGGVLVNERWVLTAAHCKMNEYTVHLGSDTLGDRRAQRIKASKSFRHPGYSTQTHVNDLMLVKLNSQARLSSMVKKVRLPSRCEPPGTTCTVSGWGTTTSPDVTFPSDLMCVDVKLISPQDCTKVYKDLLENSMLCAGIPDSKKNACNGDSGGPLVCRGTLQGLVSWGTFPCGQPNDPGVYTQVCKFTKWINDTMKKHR
# NR1D1 mod conf = modulators of Rev-erb alpha DNA binding, confirmation, biochemical, FITC-DNA, fluorescence polarization, single point | 61% of 3,000 active | AID 1259319, 2017 | activation, % at 25 µM | 90 min | shares compounds with Rev-erbA mod;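 active means activation at or above a set limit, or at least 3 SD above the negative control mean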;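 further: 0% = 35 nM protein with DMSO and 100% = 750 nM protein high control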
# RORg DNA counter = modulation of RORgamma DNA binding, dose response, counter-screen for Rev-erb alpha modulator project, biochemical, fluorescence polarization, FITC-DNA; shares compounds with Rev-erbA mod; purified RORgamma protein-FITC-DNA binding; IC50, µM; 8% of 910 active; AID 1259320, 2017;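 active means Compounds whose fitted half-maximal concentration for disrupting protein-DNA binding is below 10 micromolar; the record names Rev-erb in its text, so the target is in doubt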
# * hit, by the source's call; / = no result given; + = active, no number.
SMILES,PP5 primary,Rev-erbA mod,PP1 inh,GASC-1 inh,PG9 binder,proKLK7 act,NR1D1 mod conf,others
CSc1ccc(-c2csc(N3CCC(C(N)=O)CC3)n2)cc1,/,-3,/,/,/,/,/,
Cc1ccc(-n2c(=O)c3sccc3n(CC(=O)NCc3ccco3)c2=O)cc1,2,-2,-3,0,-2,0,/,
CCOc1ccc(-n2c(SCC(=O)N3CCc4ccccc43)nnc2-c2c[nH]c3ccccc23)cc1,4,93*,6,-15,0,0,24*,
N#C/C(=C\c1ccc(-c2ccc(C(=O)O)cc2)o1)c1nc2ccccc2[nH]1,/,42*,/,/,-7,-1,27*,
Cc1nn(C)c(C)c1NC(=O)CSc1nc(Cc2ccccc2)nc2c1cnn2-c1ccccc1,1,181*,-1,-12,-1,0,76*,
Cc1nc2c(c(=O)c3ccccc3n2C)c(=O)n1-c1ccc(F)cc1,4,-5,-3,-3,0,1,/,
COc1ccc(C(=O)c2ccc(N3CCN(C(=O)c4ccc(F)cc4)CC3)c(F)c2)cc1Br,-1,28*,-1,5,1,0,24*,
C[C@@H]1CN(c2ccc(N3CCN(C(=O)OC(C)(C)C)C[C@@H]3C)cc2C#N)CCN1Cc1ccccc1,/,-1,/,/,-1,0,/,
O=C(Nc1ccc(F)cc1)c1cc(-c2ccncc2)nc2c(Cl)cccc12,-1,24*,-7,6,1,0,9,
N#CC(C#N)=C1C=C2C=C(N3CCCCCC3)CCC2CC1 (centres undefined),/,273*,/,0,-10,10,167*,RORg DNA counter=>40
Cc1nn(-c2ccccc2)c2sc(C(=O)N3CCN(C(c4ccccc4)c4ccc(Cl)cc4)CC3)cc12 (centres undefined),/,2,/,/,/,-1,/,
Cc1cc(N(C)C)cc(C)c1N=Nc1cc[n+]([O-])cc1,/,27*,/,/,-7,1,24*,
Cc1ccc(-c2cc(-c3nnc(SCC(=O)Nc4nccs4)n3N)[nH]n2)cc1,/,3,/,/,/,0,/,
CCCN(CC1CC1)C(=O)CN1C(=O)C2CCCCN2C(=O)c2ccccc21 (centres undefined),/,1,/,/,/,0,/,
COc1cc(C=C2C(=O)c3ccccc3C2=O)cc(OC)c1OC,0,4,-2,-20,0,0,/,
Cc1cccc2cc(C(c3nnnn3Cc3ccccc3)N3CCN(c4ccccc4)CC3)c(=O)[nH]c12 (centres undefined),2,185*,2,-26,-2,0,143*,RORg DNA counter=>40
O=C(c1cc2cc(F)ccc2[nH]1)N1CCc2ccccc21,/,12,/,4,7,1,/,
CC1CCN(S(=O)(=O)c2ccc3c(c2)c(=O)c(C(=O)NCc2cccs2)cn3C)CC1,1,29*,-3,5,0,0,10,
CCN(CC)C(=O)COc1ccc2c3c(c(=O)oc2c1C)CCCC3,3,1,0,-5,-2,2,/,
CCOC(=O)C1=NOC(C(C)=O)(C(=O)Nc2cc(C)cc(C)c2)C1 (centres undefined),/,4,/,/,/,1,/,
Oc1cccc(-c2sc3ccccc3c2-c2ccc(OCCN3CCCCC3)cc2)c1,/,-1,/,/,-2,-2,/,
CC(C)(C)C(=O)Nc1ccc2oc(-c3cc(F)c(F)cc3Cl)nc2c1,3,22*,-1,0,1,-1,14,
CCOC(=O)c1nn(-c2ccc(F)cc2)cc1O,0,-5,2,27,0,-4,/,
CN(C)c1ccc(N=Nc2ccccc2C(=O)OCC(=O)NCC2CCCCC2)cc1,1,29*,0,-7,-3,1,36*,RORg DNA counter=>40
Cc1ccc(-c2nc3cc(Br)cnc3nc2-c2ccc(C)cc2)cc1,0,26*,-3,4,2,-1,16,
SMILES,PP5 primary,Rev-erbA mod,PP1 inh,GASC-1 inh,PG9 binder,proKLK7 act,NR1D1 mod conf,others
Fc1ccc(-n2c(-c3cccs3)nc3nc4ccccc4nc32)cc1,2,75*,0,5,1,0,59*,RORg DNA counter=>40
CCOC(=S)SCC(=O)N1CCc2ccccc2C1C1C(=O)CC(C)(C)CC1=O (centres undefined),-2,-5,-2,-5,-1,0,/,
Cc1c(C)c2ccc(OCC(=O)Nc3ccc(S(N)(=O)=O)cc3)c(C)c2oc1=O,1,25*,-2,3,5,-2,11,
COC(=O)[C@]12C[C@H](CC(=O)NCC3CCCCC3)C(=O)N(Cc3ccco3)C1=C[C@H](C(C)C)O[C@@H]2C1CC1,/,5,/,/,/,0,/,
CCOC(=O)c1sc(NC(=O)CSc2nc3c(cc2C#N)CCCCC3)c(C#N)c1C,2,30*,0,-2,0,0,20*,
COC(=O)c1ccc(C(=O)OC)c(NC(=O)N2c3ccccc3Sc3ccccc32)c1,1,26*,-2,0,-1,0,47*,RORg DNA counter=>40
Cc1ccc2cc(CN(c3ccccc3)S(=O)(=O)c3ccccc3)c(=O)[nH]c2c1,0,31*,5,10,1,1,5,
OCCn1nc(-c2ccccc2)cc1-c1ccccc1,0,1,0,3,0,0,/,
CCC(CC)C1=NN2C(=N)/C(=C\c3cc(C)n(-c4cccc(C)c4)c3C)C(=O)N=C2S1,3,32*,-2,4,-3,0,-7,
Nc1ccc(C(=O)Nc2ccc(Nc3ccncc3)cc2)cc1,-2,-4,-3,-1,0,1,/,
CC(=O)Nc1nc(C)c(C(C)=O)s1,2,7,-5,-2,8,0,/,
O=C(NCc1ccc(F)cc1)c1cccc2c1C(=O)c1ccc(N3CCOCC3)cc1S2(=O)=O,3,9,-4,-5,1,-4,/,
CC(C)CN1C(=O)C[C@]2(C(=O)N(C)c3ccc(NS(=O)(=O)C4CC4)cc32)C1c1ccccc1 (some centres undefined),/,7,/,/,/,0,/,
C/C=C(/C(=C/C)c1ccc(O)cc1)c1ccc(O)cc1,5,31*,2,8,-2,0,40*,RORg DNA counter=>40
CCOC(=O)N1CCN(c2nc(-c3cccs3)cc(C(F)(F)F)n2)CC1,1,22*,-2,110,2,-1,9,
Cc1n[nH]c(C)c1N1C(=O)c2cccc3c(N4CCCCCC4)ccc(c23)C1=O,-6,94*,-8,4,-3,2,90*,RORg DNA counter=>40
O=C(OCCN1C(=O)c2cccc3c(N4CCOCC4)ccc(c23)C1=O)c1ccccc1Cl,2,40*,1,-3,0,-30,56*,RORg DNA counter=>40
